Test [1] can be described thus: TOX21_p53_BLA_p2_viability: Viability Assessment in the Tox21 HCT-116 p53 Agonism Beta-lactamase Assay, Phase 2 (AID 2283591).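 Further: actives lower the ATP signal meaning cytotoxicity.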 The essentials: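 HCT-116 p53-bla cells (4000/well) rested 5 h at 37C, then received compounds in DMSO (217-fold dilution) for 16 h at 37C, 5% CO2. After the CCF4 read, CellTiter-Glo was added; ATP luminescence was read after 30 min at room temperature.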

A short description of test [2]: TOX21_p53_BLA_p3_viability: Viability Assessment in the Tox21 HCT-116 p53 Agonism Beta-lactamase Assay, Phase 3 (AID 2283593).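 Further: cells exposed to compound for 16 h before reading.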 A digest of the protocol: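 HCT-116 cells (4000/well) rested 5 h at 37C, then got DMSO compounds by pin tool (217-fold dilution) for 16 h at 37C, 5% CO2. After the bla read, CellTiter-Glo was added and luminescence read at 30 min, room temperature.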

Test [3] can be described thus: TOX21_p53_BLA_p4_viability: Viability Assessment in the Tox21 HCT-116 p53 Agonism Beta-lactamase Assay, Phase 4 (AID 2283597).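 Further: hits lower the luminescence signal meaning cytotoxicity.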 The essentials:
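4000 HCT116 cells per well; 5 h attachment; compounds from DMSO, 217-fold dilution; 16 h at 37C. Then CCF4-AM, 2 h RT, followed by CellTiter-Glo, 30 min RT, luminescence. Decrease = cytotoxicity.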

In test [4] the target is Cellular tumor antigen p53 (Homo sapiens) (UniProt P04637). Briefly: TOX21_p53_BLA_p5_ratio: Tox21 HCT-116 p53 Agonism Beta-lactamase Assay, Ratio, Phase 5 (AID 2283599). The essentials: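 HCT-116 cells carrying a p53-inducible beta-lactamase reporter were seeded at 4000 cells/well and dosed after 5 h with compound in DMSO (217-fold dilution). After 16 h at 37C, CCF4-AM substrate was added for 2 h, and the 460/530 nm emission ratio was scored as gain-of-signal versus DMSO.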
Sequence of Cellular tumor antigen p53 (Homo sapiens) (P04637 whole entry, looked up): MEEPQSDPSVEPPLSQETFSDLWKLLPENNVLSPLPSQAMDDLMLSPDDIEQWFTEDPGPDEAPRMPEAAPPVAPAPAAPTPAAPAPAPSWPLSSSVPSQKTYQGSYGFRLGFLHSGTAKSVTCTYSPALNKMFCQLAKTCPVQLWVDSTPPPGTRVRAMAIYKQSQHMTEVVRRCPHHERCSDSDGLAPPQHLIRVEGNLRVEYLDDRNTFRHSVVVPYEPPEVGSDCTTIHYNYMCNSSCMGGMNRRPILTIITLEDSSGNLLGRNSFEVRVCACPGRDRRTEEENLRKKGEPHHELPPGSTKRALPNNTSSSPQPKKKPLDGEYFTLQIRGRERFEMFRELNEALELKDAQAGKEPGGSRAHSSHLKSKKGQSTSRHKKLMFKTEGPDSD

Test [5] has the same target. Briefly: TOX21_p53_BLA_p4_ratio: Tox21 HCT-116 p53 Agonism Beta-lactamase Assay, Ratio, Phase 4 (AID 2283601). The essentials: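 HCT116 cells carrying an inducible beta-lactamase reporter were plated at 4000 cells/well, rested 5 h, then exposed to compounds in DMSO (217-fold dilution) for 16 h at 37C. CCF4-AM substrate was loaded 2 h at room temperature; 460/530 nm emission ratio scored gain-of-signal versus DMSO.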

The nature of test [6]: TOX21_p53_BLA_p5_viability: Viability Assessment in the Tox21 HCT-116 p53 Agonism Beta-lactamase Assay, Phase 5 (AID 2283600). The essentials: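 Decreased CellTiter-Glo luminescence denotes lost viability. Exposure: 16 h at 37C, 5% CO2, with compounds from DMSO stocks diluted 217-fold in wells of 4000 cells.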

Records with an inconclusive call do not appear. Calls of active or inactive are those of the source. How the source made its calls: active means hit-call score of the fitted dose curve at least 0.9, where 1 is the maximum; inconclusive means response in the unintended direction; inactive means score below 0.9.

Broadly, the AC50 is the concentration at which the activity in the assay is half-maximal.

In the case of `Cc1ccc(Cl)cc1N`, the compound was classed as inactive in test [1], in test [2], in test [3], in test [4] and in test [5].
With `CN(CCO)CC(O)Cn1cnc2c1c(=O)n(C)c(=O)n2C` (stereo not drawn) (tested in a mixture with another compound), the compound was classed as inactive in test [1], in test [2], in test [3] and in test [6].
Regarding `CC(=O)SC[C@@H](Cc1ccccc1)C(=O)NCC(=O)OCc1ccccc1`, the compound was called inactive in test [1], in test [2], in test [3], in test [4], in test [6] and in test [5].
With `O=c1[nH][nH]c(=O)c2cc([N+](=O)[O-])ccc12`, the outcome in test [1], in test [2], in test [3] and in test [6] was inactive.
As to `Cc1cc(-c2ccc(N=Nc3c(S(=O)(=O)O)cc4cc(S(=O)(=O)O)cc(N)c4c3O)c(C)c2)ccc1N=Nc1c(S(=O)(=O)O)cc2cc(S(=O)(=O)O)cc(N)c2c1O`, the result in test [1] and in test [6] was inactive. In addition, the AC50 in test [2] was 16.3 µM (active); in test [3], 20.6 µM (active).
On to `CN(C)CCOC(c1ccccc1)c1ccccc1` (tested in a mixture with another compound), for which the call in test [1], in test [2], in test [3] and in test [6] was inactive.
For the compound `O=C(O)/C=C/C(O)c1ccc(Cl)cc1` (stereo not drawn), the result in test [1], in test [2], in test [3], in test [4], in test [6] and in test [5] was inactive.
As to `CCCCCCCCCCCCCCCC[N+](C)(C)CCN(Cc1ccc(OC)cc1)c1ncccn1`, the call in test [1], in test [2], in test [4], in test [6] and in test [5] was inactive. Further, the AC50 in test [3] was 17.3 µM (active).
On to `COC(C)(OC)OC`, for which the call in test [1], in test [2], in test [3], in test [4] and in test [5] was inactive.
Turning to `N#C[C@@H]1C[C@@H]2C[C@@H]2N1C(=O)[C@@H](N)C12CC3CC(CC(O)(C3)C1)C2`, the call in test [1], in test [2], in test [3], in test [4], in test [6] and in test [5] was inactive.
In the case of `Cc1ccc(C(=O)O)cc1`, the outcome in test [1], in test [2], in test [3], in test [4] and in test [6] was inactive.
In the case of `O=c1[nH]c2ccccc2n1CCCN1CCN(C(c2ccccc2)c2ccccc2)CC1`, the compound was classed as inactive in test [1], in test [2] and in test [6]. In addition, the AC50 in test [3] is 31.3 µM (active).
As to `CC(C)C(O)(c1ccc(OC(F)(F)F)cc1)c1cncnc1` (stereo not drawn), the compound was called inactive in test [1], in test [2], in test [3], in test [4] and in test [5].
Consider `CCN(CC)C(=O)c1cccnc1`, for which the call in test [1], in test [2], in test [3], in test [6] and in test [5] was inactive.
Regarding `O=C1OCCO1`, the outcome in test [1], in test [2], in test [4] and in test [6] was inactive.
For the compound `CC(C)(CC(=O)O)C(=O)O`, the call in test [1], in test [2], in test [4] and in test [6] was inactive.
`Cc1ccc(/C(=C\CN2CCCC2)c2cccc(/C=C/C(=O)O)n2)cc1`: the compound was classed as inactive in test [1], in test [2], in test [3] and in test [5].
With `Cc1ccc(N(CCO)CCO)cc1`, the call in test [1], in test [2], in test [4], in test [6] and in test [5] was inactive.
Take `O=C(O)CN(CC(=O)O)CC1=CC2C(=CC1=O)Oc1cc(O)c(CN(CC(=O)O)CC(=O)O)cc1C21OC(=O)c2ccccc21` (stereo not drawn): the call in test [1], in test [2] and in test [6] was inactive.
In the case of `C=C(C)C(=O)OCCCCCCCCCCOC(=O)C(=C)C`, the call in test [1], in test [2] and in test [4] was inactive.
On to `O=C(O)CCC(=O)Nc1ccc(S(=O)(=O)Nc2nccs2)cc1`, for which the compound was called inactive in test [1], in test [2], in test [4], in test [6] and in test [5].
For the compound `CCN(CC)CCOCCOC(=O)C1(c2ccccc2)CCCC1`, the result in test [1], in test [2], in test [3], in test [6] and in test [5] was inactive.
Consider `CC12CCC(C(=O)C1=O)C2(C)C` (stereo not drawn), for which the compound was classed as inactive in test [1], in test [2], in test [4] and in test [6].
In the case of `CCOC(=O)C(C)O` (stereo not drawn), the compound was called inactive in test [1], in test [2], in test [3], in test [6] and in test [5].
Turning to `CC(=O)c1ccc(OCC(=O)N2CCCCC2)cc1`, the call in test [1], in test [2], in test [4], in test [6] and in test [5] was inactive.
For `CC(CO)(CO)CO`, the result in test [1], in test [2], in test [4], in test [6] and in test [5] was inactive.
Turning to `CC1=C(C)C(=O)C(C(CCCCCC(=O)O)c2ccccc2)=C(C)C1=O` (stereo not drawn), the result in test [1], in test [2], in test [3] and in test [5] was inactive.
As to `CCC(C)[O-].CCC(C)[O-].CCOC(=O)/C=C(/C)[O-].[Al+3]`, the result in test [1], in test [2] and in test [6] was inactive.
As for `O=C(O)C(=O)Cc1ccccc1`, the compound was called inactive in test [1], in test [2], in test [4] and in test [5].
Turning to `CC1CCc2nccnc21` (stereo not drawn), the outcome in test [1], in test [2] and in test [6] was inactive.
Consider `NCc1ccccc1Sc1ccccc1CO`, for which the call in test [1], in test [2], in test [3] and in test [5] was inactive.
In the case of `COc1cc(N)c(Cl)cc1C(=O)NC1CCN(Cc2ccccc2)CC1`, the compound was classed as inactive in test [1], in test [2] and in test [6].
Turning to `CC1(C)S[C@@H]2[C@H](NC(=O)C(c3ccccc3)S(=O)(=O)O)C(=O)N2[C@H]1C(=O)O` (stereo partly drawn), the compound was called inactive in test [1], in test [2], in test [3] and in test [5].
On to `Nc1cc(Cl)c(NC2=NCCN2)c(Cl)c1`, for which the outcome in test [1], in test [2], in test [4] and in test [5] was inactive.
For the compound `NC(=O)C1c2ccccc2CCc2ccccc21`, the call in test [1], in test [2] and in test [4] was inactive.
For `CC(C)OC(C)C`, the outcome in test [1], in test [2], in test [4], in test [6] and in test [5] was inactive.

The values are drawn from PubChem BioAssay (EPA / NIEHS).
